Records with an inconclusive call do not appear. Activity calls are given as the source filed them. Unless noted, calls follow the shape of the dose curve; as a rule, active = well fitted inhibition curve with a large enough effect; inconclusive = small, poorly fitted or top-dose-only effect; inactive = flat fitted curve, though single readings scatter.
How the values were obtained:
[1] = qHTS drug screen for cell cycle checkpoint inhibitors in PARPi-resistant BRCA-mutant ovarian cancer cell lines. (AID 1963452; calls by dose curve); settings: PEO1/OlaR viability, CellTiter-Glo luminescence, 96 h, stronger effect = lower value
How it was run: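 PEO1, PEO4 and PEO1/OlaR ovarian cancer cells, 600 per well, exposed 96 h at 37C to a dilution series. Viability read by CellTiter-Glo luminescence, normalized to DMSO and empty wells; activity summarized as Z-AUC.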

[2] = qHTS profiling for inhibitors of Plasmodium falciparum proliferation (AID 504749); also: nearly all actives have a fitted effect of over 60% in size; also: potency is read from the fitted curve at half-maximal effect;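 as to activity, negative = inhibition: 0% = DMSO vehicle and full inhibition = artemisinin control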; settings: P. falciparum in erythrocytes, SYBR Green DNA, 72 h
How it was run: (§1)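 Quantitative HTS: compounds pinned into medium, infected erythrocytes added (0.3% parasitemia, 2.5% hematocrit), 72 h culture at 37 C under 5% CO2. Saponin/Triton lysis with SYBR Green I, overnight RT, then fluorescence read.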

3D7 = experiment: as above; settings: P. falciparum in erythrocytes, SYBR Green DNA, 72 h; series mostly up to 28.7 µM
How it was run: as §1

7G8 = experiment: as above; settings: P. falciparum in erythrocytes, SYBR Green DNA, 72 h; series mostly up to 28.7 µM
How it was run: as §1

AA1029 = experiment: as above; settings: P. falciparum in erythrocytes, SYBR Green DNA, 72 h; series mostly up to 28.7 µM
How it was run: as §1

AS120 = experiment: as above; settings: P. falciparum in erythrocytes, SYBR Green DNA, 72 h; series mostly up to 28.7 µM
How it was run: as §1

ATS189 = experiment: as above; settings: P. falciparum in erythrocytes, SYBR Green DNA, 72 h; series mostly up to 28.7 µM
How it was run: as §1

ATS95 = experiment: as above; settings: P. falciparum in erythrocytes, SYBR Green DNA, 72 h; series mostly up to 28.7 µM
How it was run: as §1

[3] = qHTS for identification of novel therapeutic agents for treatment of microphthalmiaassociated transcription factor (MiT) renal cell carcinoma (RCC) (AID 1963991; calls by dose curve; also: potency is read from the fitted curve at half-maximal effect); settings: CellTiter-Glo, 48 h; for z-score: stronger effect = lower value; for Potency: active = Z-AUC below -0.8 in all three lines
How it was run: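 Curves over 11 concentrations were fitted to CellTiter-Glo luminescence, scaled between empty wells (0%) and DMSO (100%) viability. Cells were UOK109, UOK124 and UOK145 TFE3-fusion RCC lines at 500/well, exposed 48 hours at 37 C.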

[4] = measured here: PEO1 parental Z-AUC
[5] = at 28.7 µM (top of the series), parasite line A
[6] = at 28.7 µM (top of the series), parasite line B
[7] = TFE3-RCC UOK109 viability, measured here: UOK109 Z-AUC
[8] = TFE3-RCC viability, measured here: UOK124 Z-AUC
[9] = TFE3-RCC viability, measured here: UOK145 Z-AUC
[10] = at 12.8 µM (top of the series), parasite line A
[11] = at 12.8 µM (top of the series), parasite line B

COc1ccnc(CS(=O)c2nc3ccc(OC(F)F)cc3[nH]2)c1OC (stereo not drawn)
Z-AUC [1]: 1.71 (inactive)
Z-AUC [1, 4]: 1.02
Z-AUC ([1]; measured here: PEO4 Z-AUC): 1.19
activity, negative = inhibition [2, 5]: -7.9% (inactive)
activity, negative = inhibition [2, 6]: -10.6% (inactive)
Potency (3D7): inactive
Potency (7G8): inactive
Potency (AA1029): inactive
Potency (AS120): inactive
Potency (ATS189): inactive
Potency (ATS95): inactive

N#CC(c1ccc(Cl)cc1)c1c(Cl)cc(-n2ncc(=O)[nH]c2=O)cc1Cl (stereo not drawn)
Z-AUC [1]: -0.392 (inactive)
Z-AUC [1, 4]: -1.19
Z-AUC ([1]; measured here: PEO4 Z-AUC): -1.22
activity, negative = inhibition [2, 5]: -9.47% (inactive)
activity, negative = inhibition [2, 6]: -1.8% (inactive)
Potency (3D7): inactive
Potency (AA1029): inactive
Potency (AS120): inactive
Potency (ATS189): inactive
Potency (ATS95): inactive

CCC=CC[C@H]1C(=O)CC[C@@H]1CC(=O)OC
z-score [3, 7]: -0.107
z-score [3, 8]: 0.558
z-score [3, 9]: 0.356

CO[C@H]1O[C@@H]2O[C@@]3(C)CC[C@@H]4[C@@H](C)CC[C@@H]([C@H]1C)[C@@]24OO3
z-score [3, 7]: 1.01
z-score [3, 8]: 0.926
z-score [3, 9]: 0.763

CCNC(=O)CCCC=CC[C@@H]1[C@H](C=CC(O)CCc2ccccc2)[C@@H](O)C[C@@H]1O (stereo partly drawn)
z-score [3, 7]: 1.02
z-score [3, 8]: 0.311
z-score [3, 9]: 1.41

O=C(NCCCCN1CCOCC1)c1cc2ccccc2o1
z-score [3, 7]: 0.969
z-score [3, 8]: 0.64
z-score [3, 9]: 0.273

O=C(O)c1nc(=O)[nH]c(=O)[nH]1
Z-AUC [1]: 0.306 (inactive)
Z-AUC [1, 4]: -0.133
Z-AUC ([1]; measured here: PEO4 Z-AUC): -0.258
z-score [3, 7]: 1.29
z-score [3, 8]: 0.587
z-score [3, 9]: 1.2
activity, negative = inhibition [2, 5]: -16.8% (inactive)
activity, negative = inhibition [2, 6]: -28.2% (inactive)
Potency (3D7): inactive
Potency (7G8): inactive
Potency (AA1029): inactive
Potency (AS120): inactive
Potency (ATS189): inactive
Potency (ATS95): inactive

CN1CCN2c3ncccc3Cc3ccccc3C2C1 (stereo not drawn)
Z-AUC [1]: -0.118 (inactive)
Z-AUC [1, 4]: -0.0867
Z-AUC ([1]; measured here: PEO4 Z-AUC): 0.472
z-score [3, 7]: 0.418
z-score [3, 8]: 0.445
z-score [3, 9]: 0.581
activity, negative = inhibition [2, 5]: -2.79% (inactive)
activity, negative = inhibition [2, 6]: 7.38% (inactive)
Potency (3D7): inactive
Potency (7G8): 11200 nM (active)
Potency (ATS189): inactive

CC[C@H](C)C(=O)O[C@H]1C[C@H](O)C=C2C=C[C@H](C)[C@H](CC[C@@H](O)C[C@@H](O)CC(=O)O)[C@H]21
z-score [3, 7]: 0.594
z-score [3, 8]: 0.809
z-score [3, 9]: 0.248

C=C1c2cccc(O)c2C(O)=C2C(=O)[C@@]3(O)C(O)=C(C(N)=O)C(=O)[C@@H](N(C)C)[C@@H]3[C@@H](O)[C@H]12
Z-AUC [1]: -0.114 (inactive)
Z-AUC [1, 4]: -0.453
Z-AUC ([1]; measured here: PEO4 Z-AUC): -0.502
z-score [3, 7]: 1.5
z-score [3, 8]: 0.336
z-score [3, 9]: 0.104
activity, negative = inhibition [2, 10]: -22.9% (inactive)
activity, negative = inhibition [2, 11]: -19.4% (inactive)
Potency (3D7): inactive
Potency (AA1029): inactive
Potency (AS120): inactive
Potency (ATS189): inactive
Potency (ATS95): inactive

CN[C@@H]1[C@@H](O)[C@@H](O[C@@H]2[C@@H](O)[C@H](O[C@H]3O[C@H](CN)[C@@H](O)[C@H](O)[C@@H]3O)[C@@H](N)C[C@@H]2NC(=O)[C@@H](O)CN)OC[C@]1(C)O
z-score [3, 7]: 2.18
z-score [3, 8]: 0.621
z-score [3, 9]: 0.614

CCC(=O)N1CCN(c2ccc(-n3c(=O)ccc4cnc5ccc(-c6cnc7ccccc7c6)cc5c43)cc2C(F)(F)F)CC1
Z-AUC [1]: -1.59 (inactive)
Z-AUC [1, 4]: -1.67
Z-AUC ([1]; measured here: PEO4 Z-AUC): -1.97
Potency ([3]; TFE3-RCC UOK109 viability): 20.9 nM (active)
z-score [3, 7]: -1.38
z-score [3, 8]: -1.23
z-score [3, 9]: -1.82

C[C@@H]1CCO[C@H]2Cn3cc(C(=O)NCc4ccc(F)cc4F)c(=O)c(O)c3C(=O)N12
z-score [3, 7]: 0.807
z-score [3, 8]: 0.941
z-score [3, 9]: 1.66

CN(C)CCN(C)C(=O)c1ccc(NC(=O)Nc2ccc(-c3nc(N4CCOCC4)c4ccn(CC(F)(F)F)c4n3)cc2)cc1
Z-AUC [1]: -1.1 (inactive)
Z-AUC [1, 4]: -1.35
Z-AUC ([1]; measured here: PEO4 Z-AUC): -1.82
Potency ([3]; TFE3-RCC UOK109 viability): 1320 nM (active)
z-score [3, 7]: -2.71
z-score [3, 8]: -3.06
z-score [3, 9]: -1.67

N#Cc1c(N(CC(=O)O)CC(=O)O)sc(C(=O)O)c1CC(=O)O
Z-AUC [1]: 0.439 (inactive)
Z-AUC [1, 4]: 0.76
Z-AUC ([1]; measured here: PEO4 Z-AUC): 0.481
z-score [3, 7]: 0.286
z-score [3, 8]: 0.354
z-score [3, 9]: 0.00458
activity, negative = inhibition [2, 5]: 12.6% (inactive)
activity, negative = inhibition [2, 6]: 0.836% (inactive)
Potency (3D7): inactive
Potency (7G8): inactive
Potency (AA1029): inactive
Potency (AS120): inactive
Potency (ATS189): inactive
Potency (ATS95): inactive

CN(C)c1nc(Cc2ccc(NC(=O)c3ccc(C(F)(F)F)cc3)cc2)nc(N(C)C)c1CC(=O)O
z-score [3, 7]: 0.568
z-score [3, 8]: 0.491
z-score [3, 9]: 0.741

NS(=O)(=O)c1cc(Cl)c(Cl)c(S(N)(=O)=O)c1
Z-AUC [1]: 0.54 (inactive)
Z-AUC [1, 4]: 0.261
Z-AUC ([1]; measured here: PEO4 Z-AUC): 0.359
z-score [3, 7]: 0.846
z-score [3, 8]: 0.351
z-score [3, 9]: 1.23
activity, negative = inhibition [2, 10]: 1.59% (inactive)
activity, negative = inhibition [2, 11]: 6.65% (inactive)
Potency (3D7): inactive
Potency (AA1029): inactive
Potency (AS120): inactive
Potency (ATS189): inactive
Potency (ATS95): inactive

O=C(O)C1=CC(O)C(O)[C@H](O)C1 (stereo partly drawn)
z-score [3, 7]: 1.04
z-score [3, 8]: 0.866
z-score [3, 9]: 0.319

CCCCCOC(=O)Nc1nc(=O)n([C@@H]2O[C@H](C)[C@@H](O)C2O)cc1F (stereo partly drawn)
z-score [3, 7]: 0.259
z-score [3, 8]: 0.348
z-score [3, 9]: 0.317

CN[C@H]1[C@@H](O[C@@H]2[C@H](O[C@@H]3[C@@H](O)[C@@H](O)[C@@H](N=C(N)N)[C@@H](O)[C@@H]3N=C(N)N)O[C@H](C)[C@@]2(O)C=O)O[C@@H](CO)[C@@H](O)[C@H]1O
z-score [3, 7]: 2.74
z-score [3, 8]: 1.27
z-score [3, 9]: 2.73

Nc1ccc(-c2ccc3ncc4ccc(=O)n(-c5cccc(C(F)(F)F)c5)c4c3c2)cn1
Z-AUC [1]: -1.37 (inactive)
Z-AUC [1, 4]: -2.21
Z-AUC ([1]; measured here: PEO4 Z-AUC): -1.55
Potency ([3]; TFE3-RCC UOK109 viability): 3320 nM (active)
z-score [3, 7]: -2.43
z-score [3, 8]: -4.62
z-score [3, 9]: -4.33

CCOC(=O)[C@H]1O[C@H]1C(=O)N[C@@H](CC(C)C)C(=O)NCCC(C)C
z-score [3, 7]: 0.719
z-score [3, 8]: 0.357
z-score [3, 9]: 0.572

Reference: PubChem BioAssay (NCATS)
